From PubChem BioAssay AID360 (National Center for Advancing Translational Sciences (NCATS), 2006)
About 550 (1.1%) of roughly 48,000 compounds were called active. Not shown: some 4% with an inconclusive outcome. No stated cut-off is given here; in the data, active means potency below about 15 µM; inconclusive means mostly about 16 µM to 33 µM; inactive means weaker than that. This excerpt belongs to a sample that is enriched for actives.

target: Lysosomal acid glucosylceramidase (Homo sapiens) (UniProt P04062); assay: Glucocerebrosidase; settings: purified enzyme, resorufin glucoside fluorescence (screen aimed at inhibitors), 20 min;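 further: the screen sought inhibitors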
Sequence (P04062 whole entry, looked up): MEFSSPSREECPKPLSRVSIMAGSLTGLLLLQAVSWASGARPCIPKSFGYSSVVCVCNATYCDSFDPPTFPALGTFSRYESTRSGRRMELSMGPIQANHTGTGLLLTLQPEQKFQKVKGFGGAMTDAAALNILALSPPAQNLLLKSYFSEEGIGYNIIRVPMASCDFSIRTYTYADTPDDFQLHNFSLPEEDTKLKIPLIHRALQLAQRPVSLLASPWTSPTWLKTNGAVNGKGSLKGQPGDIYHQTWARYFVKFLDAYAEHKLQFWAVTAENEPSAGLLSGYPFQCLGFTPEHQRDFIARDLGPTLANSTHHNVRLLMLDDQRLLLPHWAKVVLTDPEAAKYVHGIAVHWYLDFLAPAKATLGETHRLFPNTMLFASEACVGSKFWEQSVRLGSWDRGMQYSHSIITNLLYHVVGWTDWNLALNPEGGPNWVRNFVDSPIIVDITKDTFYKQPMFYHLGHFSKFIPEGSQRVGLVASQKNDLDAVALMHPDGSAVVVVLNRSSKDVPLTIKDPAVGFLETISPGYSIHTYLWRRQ
Summary of the method: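 Normal human glucocerebrosidase (0.2 nM final) was assayed with resorufin β-D-glucopyranoside (30 uM final) in 50mM citric acid/KH2PO4, 10mM sodium taurocholate, 0.01% tween-20, pH 5.9. Compounds were titrated; fluorescence (Ex 548, Em 600) read after 20 min at RT.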
Potency means the concentration at half of the fitted maximal effect.

Potency, active:
O=C(NCc1ccc(Cl)cc1)c1cc2c(nc3sccn32)s1 8.26 µM

Potency, inactive:
Cc1cc(C)c2c(n1)nn1c(N3CCOCC3)cc(C)nc21 > 76.9 µM
O=C(CSc1nnc(-c2cnccn2)n1Cc1ccco1)c1ccc(Cl)c(Cl)c1 > 76.9 µM
O=C(OCc1nnc(-c2ccccc2)o1)c1ccc2c(c1)C(=O)N(CCc1ccccc1)C2=O > 76.9 µM
CCCc1nnc(NC(=O)CN2C(=O)c3ccccc3S2(=O)=O)s1 > 76.9 µM
CC(C)NS(=O)(=O)c1ccc(CCC(=O)N2CCOCC2)cc1 > 76.9 µM
CN(Cc1ccccc1)Cc1ccccc1F > 76.9 µM
Cc1cccc(NC(=O)COc2ccccc2C)n1 > 76.9 µM
CCNC(=O)CN(c1ccc(C)cc1)S(=O)(=O)c1ccc(SC)cc1 > 76.9 µM
O=C(Cn1c(=O)sc2ccccc21)Nc1ccc2c(c1)OCCO2 > 76.9 µM
CN(C(=O)COc1ccccc1)c1nnc(-c2ccncc2)s1 > 76.9 µM
Cc1ccc(-n2c(N)c(C(=O)N3CCOCC3)sc2=S)c(C)c1 > 76.9 µM
Cc1ccc(S(=O)(=O)N(C)CC(=O)N2CCc3ccccc32)cc1 > 76.9 µM
O=C1NC(c2cc3c(cc2Cl)OCO3)Oc2ccccc21 (stereo unspecified) > 76.9 µM
Fc1ccc(OCc2nn3c(Cn4nnc5ccccc54)nnc3s2)cc1 > 76.9 µM
COC(=O)c1cc(NC(=O)CN2CCC(C(N)=O)(N3CCCCC3)CC2)cc(C(=O)OC)c1 > 76.9 µM
CC1(C)Oc2ccc(C(=O)N3CCOCC3)cc2N(CC(=O)Nc2ccccc2)C1=O > 76.9 µM
CCCCN(C)C(=O)C1CCN(Cc2ccccn2)CC1 > 76.9 µM
Cc1cccc(-n2c(N)cc(=O)nc2SC(C)C(=O)NC2CCCCC2)c1 (stereo unspecified) > 76.9 µM
CNC(=O)c1nnn(-c2ccccc2)c1C(=O)NC > 76.9 µM
C=CCn1c(SCc2cc(C(=O)OC)c(C)o2)nnc1-c1ccncc1 > 76.9 µM
Cc1cc(C)nc(NC(=O)Nc2ccccc2C(F)(F)F)n1 > 76.9 µM
O=C(Cn1nnc(-c2ccccc2)n1)NCc1ccccc1 > 76.9 µM
CN1CCC2(CC1)NC(=O)NC2=O > 76.9 µM
O=C(CS(=O)(=O)Cc1ccccc1)NCC1CCCO1 (stereo unspecified) > 76.9 µM
CS(=O)(=O)N(CC(=O)N1CCN(c2cccc(Cl)c2)CC1)c1ccccc1 > 76.9 µM
